Laboratory results: PubChem BioAssay (NCI)
Compounds without any hit were thinned out: in the full panel of roughly 83,000, 20% have a hit.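 Growth was measured after 48 h exposure to one concentration of compound in 96-well plates. Values under 10 count as active.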 Calls of active or inactive are those of the source.

Key:
Assay in all cases: NCI-60 one-dose screen, 48 h (100 = growth as untreated, 0 = no growth, -100 = all killed)
Conditions in all cases: 10 µM unless noted
SK-MEL-2 melanoma = tested on: SK-MEL-2 melanoma
EKVX NSCLC = tested on: EKVX NSCLC
SN12C renal = tested on: SN12C renal
UO-31 renal = tested on: UO-31 renal
TK-10 renal = tested on: TK-10 renal
ACHN renal = tested on: ACHN renal
CAKI-1 renal = tested on: CAKI-1 renal
A498 renal = tested on: A498 renal
CCRF-CEM leukemia = tested on: CCRF-CEM leukemia
MOLT-4 leukemia = tested on: MOLT-4 leukemia
SR leukemia = tested on: SR leukemia
RPMI-8226 leukemia = tested on: RPMI-8226 leukemia
OVCAR-8 ovarian = tested on: OVCAR-8 ovarian
OVCAR-5 ovarian = tested on: OVCAR-5 ovarian
OVCAR-4 ovarian = tested on: OVCAR-4 ovarian
SK-OV-3 ovarian = tested on: SK-OV-3 ovarian
IGROV1 ovarian = tested on: IGROV1 ovarian
OVCAR-3 ovarian = tested on: OVCAR-3 ovarian
HS 578T breast = tested on: HS 578T breast
NCI/ADR-RES ovarian = tested on: NCI/ADR-RES ovarian

Measured: growth

Cc1n[nH]c2ccc(Br)cc2c1=O
inactive: SK-MEL-2 melanoma 99.4% | EKVX NSCLC 110% | SN12C renal 106% | UO-31 renal 75.8% | TK-10 renal 104% | ACHN renal 100% | CAKI-1 renal 103% | A498 renal 83.7% | CCRF-CEM leukemia 89.2% | MOLT-4 leukemia 92.8% | SR leukemia 100% | RPMI-8226 leukemia 98.1% | OVCAR-8 ovarian 110% | OVCAR-5 ovarian 102% | OVCAR-4 ovarian 125% | SK-OV-3 ovarian 98.6% | IGROV1 ovarian 99.6% | OVCAR-3 ovarian 109% | HS 578T breast 101% | NCI/ADR-RES ovarian 110%

N=C(N)c1ccc(-c2ccc(-c3cc(Cl)cc(Cl)c3)s2)nc1
active: MOLT-4 leukemia 2.78% | SR leukemia 8.46% | RPMI-8226 leukemia 8.67% | OVCAR-8 ovarian -17.5%
inactive: SK-MEL-2 melanoma 109% | EKVX NSCLC 94.5% | SN12C renal 83% | UO-31 renal 90.6% | TK-10 renal 115% | ACHN renal 74.8% | CAKI-1 renal 30.9% | A498 renal 91.6% | CCRF-CEM leukemia 21.7% | OVCAR-5 ovarian 93.9% | OVCAR-4 ovarian 59.1% | SK-OV-3 ovarian 84.1% | IGROV1 ovarian 46.7% | OVCAR-3 ovarian 19.8% | HS 578T breast 94% | NCI/ADR-RES ovarian 91.4%

O=C(/C=C/C12c3ccccc3C(c3ccccc31)C1C(=O)NC(=O)C12)c1ccc(Br)cc1 (stereo not given)
inactive: SK-MEL-2 melanoma 52.2% | EKVX NSCLC 60.2% | SN12C renal 46.2% | UO-31 renal 41.4% | TK-10 renal 61.2% | ACHN renal 66.2% | CAKI-1 renal 56.4% | A498 renal 60.2% | SR leukemia 14.4% | OVCAR-8 ovarian 19.6% | OVCAR-5 ovarian 59.6% | OVCAR-4 ovarian 63.9% | SK-OV-3 ovarian 72.5% | IGROV1 ovarian 48% | OVCAR-3 ovarian 13% | HS 578T breast 45.2% | NCI/ADR-RES ovarian 45.1%
active: CCRF-CEM leukemia -3.91% | MOLT-4 leukemia 3.02% | RPMI-8226 leukemia -10.7%

CCOC(=O)CC1CSC(Nc2ccccc2)=N1 (stereo not given)
inactive: SK-MEL-2 melanoma 97.4% | EKVX NSCLC 104% | SN12C renal 103% | UO-31 renal 91.8% | TK-10 renal 86% | ACHN renal 105% | CAKI-1 renal 103% | A498 renal 83% | CCRF-CEM leukemia 98.3% | MOLT-4 leukemia 101% | SR leukemia 98.5% | RPMI-8226 leukemia 105% | OVCAR-8 ovarian 101% | OVCAR-5 ovarian 104% | OVCAR-4 ovarian 112% | SK-OV-3 ovarian 105% | IGROV1 ovarian 103% | OVCAR-3 ovarian 102% | HS 578T breast 103% | NCI/ADR-RES ovarian 99.8%

Fc1cc(Nc2ccc3c(OCCCN4CCOCC4)cccc3n2)ccc1Cl
inactive: SK-MEL-2 melanoma 88.8% | EKVX NSCLC 39.9% | SN12C renal 62.6% | UO-31 renal 33.3% | TK-10 renal 66.1% | ACHN renal 52.6% | CAKI-1 renal 54.8% | A498 renal 54.4% | CCRF-CEM leukemia 29.2% | SR leukemia 10.7% | OVCAR-8 ovarian 73.5% | OVCAR-5 ovarian 33.5% | OVCAR-4 ovarian 53.1% | SK-OV-3 ovarian 67.7% | IGROV1 ovarian 36.2% | OVCAR-3 ovarian 65.1% | HS 578T breast 40.1% | NCI/ADR-RES ovarian 48.5%
active: MOLT-4 leukemia 3.8% | RPMI-8226 leukemia 4.49%

COc1ccc(CNc2c3ccccc3nc3ccccc23)c(OC)c1
active: A498 renal -11.5%
inactive: SK-MEL-2 melanoma 94% | EKVX NSCLC 51.1% | SN12C renal 31% | UO-31 renal 28% | TK-10 renal 54.4% | ACHN renal 25.8% | CAKI-1 renal 36.2% | CCRF-CEM leukemia 55.4% | MOLT-4 leukemia 18.5% | SR leukemia 18.1% | RPMI-8226 leukemia 34.9% | OVCAR-8 ovarian 37.8% | OVCAR-5 ovarian 50.3% | OVCAR-4 ovarian 39.7% | SK-OV-3 ovarian 63.3% | IGROV1 ovarian 22.4% | OVCAR-3 ovarian 69.2% | HS 578T breast 68.9% | NCI/ADR-RES ovarian 35.6%

C=C(C)[C@@H]1CC[C@]2(C(=O)N3CCN(C)CC3)CC[C@]3(C)[C@H](CC[C@@H]4[C@@]5(C)CC[C@H](OC(=O)c6ccccc6C(=O)O)C(C)(C)[C@@H]5CC[C@]43C)[C@@H]12
inactive: SK-MEL-2 melanoma 107% | EKVX NSCLC 98.4% | SN12C renal 93.5% | UO-31 renal 77.7% | TK-10 renal 106% | ACHN renal 100% | CAKI-1 renal 83.9% | A498 renal 74.9% | CCRF-CEM leukemia 97.1% | MOLT-4 leukemia 88.7% | SR leukemia 90.5% | RPMI-8226 leukemia 96.7% | OVCAR-8 ovarian 104% | OVCAR-5 ovarian 104% | OVCAR-4 ovarian 99.2% | SK-OV-3 ovarian 104% | IGROV1 ovarian 97.9% | OVCAR-3 ovarian 110% | HS 578T breast 94.7% | NCI/ADR-RES ovarian 104%

CC(C)(C)n1cc(-c2ccnc(NCCCNS(=O)(=O)c3cccc4ccccc34)c2)c(-c2cccc(F)c2)n1
inactive: SK-MEL-2 melanoma 107% | EKVX NSCLC 68.6% | SN12C renal 73.3% | UO-31 renal 65.9% | TK-10 renal 97% | ACHN renal 91.5% | CAKI-1 renal 94.3% | A498 renal 29.2% | CCRF-CEM leukemia 56.9% | MOLT-4 leukemia 57.9% | SR leukemia 27.8% | RPMI-8226 leukemia 65.4% | OVCAR-8 ovarian 81.4% | OVCAR-5 ovarian 91.9% | OVCAR-4 ovarian 78.1% | SK-OV-3 ovarian 91.9% | IGROV1 ovarian 78.9% | OVCAR-3 ovarian 90.1% | HS 578T breast 91.4% | NCI/ADR-RES ovarian 78.2%
